The values below come from PubChem BioAssay AID1030 (National Center for Advancing Translational Sciences (NCATS), 2008).

Structures are written as SMILES. The whole screen tested about 220,000 compounds, of which about 16,000 (7.3%) were called active. Roughly 25% stayed inconclusive and do not appear here. The call rests on the fitted dose curve; in most records, active means well fitted inhibition curve with a large enough effect (not every such curve was filed as active); inconclusive means small, poorly fitted or top-dose-only effect, or another doubt; inactive means no such curve, though single readings can be large or run the other way. The list comes from a sample in which actives are over-represented; it also holds similar structures and randomly drawn compounds. A call without a number means that no potency is given here.
Potency means the concentration at half of the fitted maximal effect.

Aldehyde dehydrogenase 1A1 (Homo sapiens), sequence (P00352 whole entry, looked up): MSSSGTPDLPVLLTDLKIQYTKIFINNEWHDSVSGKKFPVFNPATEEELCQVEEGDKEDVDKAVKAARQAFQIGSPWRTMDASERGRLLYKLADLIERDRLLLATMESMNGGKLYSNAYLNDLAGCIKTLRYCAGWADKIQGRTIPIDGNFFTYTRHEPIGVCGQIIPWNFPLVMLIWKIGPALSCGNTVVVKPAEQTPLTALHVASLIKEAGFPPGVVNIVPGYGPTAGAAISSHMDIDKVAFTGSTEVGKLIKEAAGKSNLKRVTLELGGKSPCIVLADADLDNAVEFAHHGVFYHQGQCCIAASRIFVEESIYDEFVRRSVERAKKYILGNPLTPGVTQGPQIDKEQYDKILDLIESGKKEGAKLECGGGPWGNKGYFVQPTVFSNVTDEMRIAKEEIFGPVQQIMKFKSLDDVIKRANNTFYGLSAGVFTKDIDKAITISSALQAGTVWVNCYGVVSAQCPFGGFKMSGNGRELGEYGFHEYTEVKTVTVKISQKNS

This assay addresses Aldehyde dehydrogenase 1A1 (Homo sapiens) (UniProt P00352). Nature of the assay: qHTS Assay for Inhibitors of Aldehyde Dehydrogenase 1 (ALDH1A1). Particulars: Purified ALDH1A1, NADH fluorescence, propionaldehyde substrate; series mostly up to 75.3 µM. In general terms: Quantitative high-throughput screening tests each substance at several concentrations.
Consider `O=C(N/N=C/c1cccc([N+](=O)[O-])c1)C1CC(=O)N(c2ccc(Br)cc2)C1` (configuration not stated), for which the Potency entry was “inactive”.
For `COc1cc(OC)c(C(=O)N2CCCC2)cc1OC`, the Potency entry was “inactive”.
In the case of `Cc1nc(NC(=O)c2cccc(Cl)c2)sc1-c1csc(Nc2cccc(Cl)c2)n1`, the Potency entry was “inactive”.
As for `CC(C)NC(=O)CSc1nnc(COc2ccccc2Cl)o1`, the Potency result was “inactive”.
For the compound `Cc1cccc(N2CCN(c3ccc(C(N)=O)cc3[N+](=O)[O-])CC2)c1C`, the Potency result is “inactive”.
As to `COc1ccc(OC)c(S(=O)(=O)Nc2cccc(-c3ccc4nncn4n3)c2)c1`, the Potency entry is “inactive”.
`C=C(C)Cn1c(N2CCN(CC)CC2)nc2c1c(=O)[nH]c(=O)n2C`: the Potency result was “inactive”.
To `Cc1ccc(NC(=S)N2CCCC(c3ccccc3)=N2)cc1` belongs “inactive”; to `O=C(Nc1ccccc1C(F)(F)F)c1cc(-c2ccc(O)cc2)on1`, “inactive”; to `C[C@@H](O)c1nc2ccccc2n1N`, “inactive”.
Turning to `O=C(CN1C(=O)/C(=C/c2ccccc2F)Sc2ccccc21)NCc1cccnc1`, the Potency was 20 µM (active).
`Cc1ccc(NC(=O)N2CCC(C(=O)NCc3ccc(F)cc3)CC2)cc1`: the Potency entry is “inactive”.
As for `C=Cn1c(C(=O)O)ccc1-c1ccc(OC)cc1`, the Potency entry is “inactive”.
With `COc1ccc(C(=O)NNC(=O)c2cnccn2)cc1[N+](=O)[O-]`, the Potency result was “inactive”.
Take `O=C(NNC(=S)NC1CCCCC1)c1ccccc1Cl`: the Potency entry is “inactive”.
To `CCN(CC)S(=O)(=O)c1ccc(N2CCCC2)c(NS(=O)(=O)c2cccs2)c1` belongs 0.282 µM (active); to `Clc1ccc(-c2cc(-c3ccccn3)on2)c(Cl)c1`, “inactive”; to `CCc1nc2ccccc2c(C(=O)OC2CCCCC2=O)c1C` (configuration not stated), “inactive”.
With `COc1ccc(/C(N)=N/OC(=O)CCCc2ccccc2)cc1`, the Potency result was “inactive”.
The same measure for `Cc1cc(=O)[nH]c(SCC(=O)N2c3ccccc3CC2C)n1` (configuration not stated): “inactive”.
The same measure for `CCOC(=O)C1(Cc2cccc(OC)c2)CCN(C(C)CC(C)(C)O)CC1` (configuration not stated): 3.55 µM (active); for `COc1ccc(/C(O)=C2/C(=O)C(=O)N(CC3CCCO3)C2c2ccc(OC)c(OC)c2)cc1` (configuration not stated): “inactive”.
Take `CC1=NN(C(=O)c2ccc(Br)cc2)C(O)(c2ccccc2)C1` (configuration not stated): the Potency result was “inactive”.
For the compound `C/C(=N\N1CCN(Cc2ccc(C)cc2)CC1)c1ccco1`, the Potency result was “inactive”.
Regarding `Cn1cc(CCC(=O)N2CCCC(C(=O)c3ccc(C(C)(C)C)cc3)C2)cn1` (configuration not stated), the Potency result is “inactive”.
Regarding `O=C(/C=N/O)Nc1ccccc1`, the Potency entry was “inactive”.
Take `Cn1cnnc1Sc1ccc(CN2CCN(C3CCCC3)C(CCO)C2)o1` (configuration not stated): the Potency entry is “inactive”.
As to `CCOc1ccccc1/C=N/NC(=O)CNC(=O)COc1ccccc1`, the Potency entry is “inactive”.
For the compound `O=c1c2ccccc2nc(CSc2nnnn2-c2ccccc2)n1-c1ccccc1`, the Potency result was “inactive”.
To `COc1cccc(C2/C(=C(/O)c3ccncc3)C(=O)C(=O)N2CCCN(C)C)c1` (configuration not stated) belongs “inactive”.
Take `O=C(CC1C(=O)NCCN1CC(c1ccccc1)c1ccccc1)NCCc1cn[nH]c1` (configuration not stated): the Potency is 14.1 µM (active).
For the compound `C/C(=N\NC(=O)OC(C)(C)C)c1ccc[nH]1`, the Potency entry was “inactive”.
Take `COC(=O)c1nn(-c2cccc(Cl)c2)ccc1=O`: the Potency entry was “inactive”.
For the compound `C#CCNc1nc(C(C)C)nc2c1nnn2Cc1ccccc1F`, the Potency is 11.2 µM (active).
As to `C/C(N)=C(/C#N)C(=O)COC(=O)CNS(=O)(=O)c1ccc(C)cc1`, the Potency entry is “inactive”.
To `O=C(CSC(=S)N1CCOCC1)c1ccccc1` belongs “inactive”; to `CCC(CC)C(=O)N1CC(=O)Nc2ccc(Br)cc2C1c1ccccc1` (configuration not stated), “inactive”.
For the compound `CN1CCN(S(=O)(=O)c2ccc(NC(=O)C3CCCO3)cc2)CC1` (configuration not stated), the Potency result was “inactive”.
Regarding `CCOc1cc(/C=N/NC(=O)c2ccc(CSc3nncn3C)cc2)ccc1OCC(=O)N1CCOCC1`, the Potency result was “inactive”.
The same measure for `Nc1ccc(SCCN2C(=O)c3ccccc3C2=O)cc1`: “inactive”; for `Cc1ccccc1C(=O)N1CCC(C(=O)Nc2ccc(S(=O)(=O)N(C)C(C)C)cc2)CC1`: 12.6 µM (active).
For `COc1ccc(NC(=O)N2CCC(Cc3ccccc3)CC2)cc1`, the Potency result was “inactive”.
With `COc1cc(C2/C(=C(\O)c3ccc4c(c3)CC(C)O4)C(=O)C(=O)N2Cc2ccco2)ccc1O` (configuration not stated), the Potency entry was “inactive”.
The same measure for `Cc1ccc(Cl)c(NC(=O)CN(C)CC(=O)Nc2ccc(F)c(F)c2F)c1Cl`: “inactive”; for `Cc1cc(NC(=O)CN2CCCC(C)C2)n(-c2nc3ccccc3s2)n1` (configuration not stated): “inactive”.
As to `COC(=O)C(C)Sc1nc2c(c(=O)n(C)c(=O)n2C)n1Cc1cccc(C)c1` (configuration not stated), the Potency was 12.6 µM (active).
Take `CCN(CCCNC(=O)CSc1cc(=O)n(C)c2cc(Cl)ccc12)Cc1ccccc1`: the Potency entry is “inactive”.
For `C=CCOC(=O)c1ccccc1C(=O)OCC=C`, the Potency result was “inactive”.
As to `COc1ccc(CCn2nnnc2C(c2ccccc2)N2CCN(C)CC2)cc1OC` (configuration not stated), the Potency entry was “inactive”.
Turning to `O=C(O)/C=C/c1ccc(S(=O)(=O)N2CCCCCC2)cc1`, the Potency result was “inactive”.
Regarding `CCCCN(CC)CCNC(=O)CCNC(=O)Cn1ccc2ccccc2c1=O`, the Potency entry was “inactive”.
As for `Cc1ccc(C(c2nnnn2C(C)(C)C)N2CCc3ccccc3C2)cc1` (configuration not stated), the Potency result is “inactive”.
Turning to `O=C(COC(=O)c1ccccc1C(=O)N1CCN(c2ccccc2)CC1)NCc1ccccc1`, the Potency result is “inactive”.
The same measure for `CS(=O)(=O)n1nc(-c2ccco2)nc1N`: “inactive”; for `CC(C)(C)N(CC#CCC(O)(c1ccccc1)C1CCCC1)CCO` (configuration not stated): “inactive”; for `Cc1cccc(C)c1OCC(=O)NC(Cc1c[nH]c2ccccc12)C(=O)O` (configuration not stated): “inactive”.
Regarding `O=C(COC(=O)c1ccccc1)Nc1cccc(S(=O)(=O)N2CCOCC2)c1`, the Potency result is “inactive”.
The same measure for `COc1ccc(C(=O)Nc2ccc(S(=O)(=O)NC(C)C)cc2)cc1`: “inactive”; for `CC(=O)C1=C(C)NC2=C(C(=O)CC(C)(C)C2)C1C` (configuration not stated): “inactive”.
To `O=C(Nc1ccc(F)cc1)N1CCN(c2ccc(F)cc2)CC1` belongs “inactive”; to `O=C(COC(=O)c1cnc(Cl)c(Cl)c1)NCc1ccco1`, 20 µM (active); to `CCCOC(=O)c1[nH]c2c(c1C)C(=O)CC(c1cccs1)C2` (configuration not stated), “inactive”.
To `COc1ccc(N2CCN(C(=O)CCSCc3ccccc3F)CC2)cc1` belongs “inactive”; to `CC(C)C(C)(C#N)NC(=O)CSc1nncn1-c1ccccc1` (configuration not stated), “inactive”.
In the case of `O=C(CC1NCCNC1=O)Nc1ccc(Oc2ccccc2)cc1` (configuration not stated), the Potency was 20 µM (active).
Turning to `O=C(CCc1ccccc1)Nc1ncc([N+](=O)[O-])s1`, the Potency result is “inactive”.
With `Cc1cc(C)c2nc(SCC(=O)N(C)C3CCS(=O)(=O)C3)cc(C)c2c1` (configuration not stated), the Potency result was “inactive”.
With `COc1ccccc1N1CCN(C(=O)CSc2nnc(-c3ccoc3C)o2)CC1`, the Potency was 1.58 µM (active).
With `O=C(CNS(=O)(=O)c1ccc(Br)s1)N1CCN(C(=O)c2ccco2)CC1`, the Potency is 39.8 µM (active).
Regarding `COCCCNC(=O)c1ccc(CNS(=O)(=O)c2ccc(NC(C)=O)cc2)cc1`, the Potency is 4.47 µM (active).
Regarding `COc1cc(C(=O)N2CCOCC2)cc(OC)c1OC`, the Potency result was “inactive”.
Turning to `COc1ccc(-c2c(C)cc3oc(=O)cc(-c4ccccc4)c3c2C)cc1F`, the Potency entry is “inactive”.
Take `CCCCC/C=C\C[C@H](O)/C=C/C=C/C=C/[C@@H](O)CCCC(=O)O`: the Potency entry is “inactive”.
In the case of `Fc1ccccc1Cn1cnc(NC(=S)NCCc2ccccc2)n1`, the Potency result was “inactive”.
`O=C(CSCc1ccc(Cl)cc1)N1CCCCC1`: the Potency was 11.2 µM (active).
To `CC(=O)c1ccc(S(=O)(=O)Nc2ccc(C(=O)NCC(c3ccccc3)N(C)C)cc2)cc1` (configuration not stated) belongs 2.82 µM (active); to `Cc1ccc(S(=O)(=O)N2CCOCC2)cc1NC(=O)CSc1nnc(N)s1`, “inactive”; to `CCCCCCCCCCCCN1C(=O)CSC1c1cccnc1` (configuration not stated), “inactive”.
For `CC(C)n1c(-c2ccncc2)n[nH]c1=S`, the Potency entry was “inactive”.
With `Cc1ccc(N(C(=O)c2sc(C)nc2C)C(C(=O)NC(C)(C)C)c2ccncc2)cc1` (configuration not stated), the Potency entry was “inactive”.
In the case of `COC(=O)C1=C(C)NC2=C(C(=O)c3ccccc32)C1c1ccc(-c2ccc(C(=O)O)cc2)o1` (configuration not stated), the Potency is 3.16 µM (active).
On to `O=S(=O)(NCC1CCCO1)c1cnc(Cl)c(Cl)c1` (configuration not stated), for which the Potency is 3.55 µM (active).
In the case of `O=C(C1CCN(C2CCN(Cc3cccc4c3OCO4)CC2)CC1)N1CCOCC1`, the Potency entry is “inactive”.
The same measure for `Cc1ccc(/C=C(\C#N)C(=O)Nc2cccc3ncccc23)o1`: 8.91 µM (active); for `Cc1ccc(-c2nc(C)sc2CC(=O)OCC(=O)Nc2c(F)cccc2F)cc1`: “inactive”; for `Cc1cc(C)cc(OCC(=O)Nc2nc3ccc([N+](=O)[O-])cc3s2)c1`: “inactive”.
With `CC1CCN(S(=O)(=O)c2ccc(S(=O)(=O)NCc3cccnc3)cc2)CC1`, the Potency result is “inactive”.
Turning to `COc1ccc(S(=O)(=O)N(C)C)cc1NC(=O)CSc1ncccn1`, the Potency entry was “inactive”.
For the compound `Cc1cccc(C2=N/C(=C/c3cccs3)C(=O)O2)c1`, the Potency entry was “inactive”.
With `CC/C=C\C/C=C\C/C=C\C/C=C\C/C=C\C/C=C\CCC(=O)NCCc1ccc(O)c(O)c1`, the Potency entry was “inactive”.
With `COc1ccc(S(=O)(=O)N2CCN(C(=O)c3cc(C)oc3C)CC2)cc1`, the Potency entry is “inactive”.
The same measure for `CC(=O)NC(Cc1c[nH]c2ccccc12)C(=O)O` (configuration not stated): “inactive”; for `COc1ccc(Cl)cc1NC(=O)NC(C)C(C)(C)C` (configuration not stated): “inactive”; for `Fc1ccc(N2CCN(Cc3cnc(Oc4ccc(Br)cc4)s3)CC2)cc1`: “inactive”.
The same measure for `CC(C)n1c(=O)[nH]c2cc(C(=O)Nc3ccccc3)ccc21`: “inactive”; for `Cn1c(=O)c2c(nc(SCCNS(=O)(=O)c3ccccc3)n2C)n(C)c1=O`: “inactive”; for `O=C(O)/C=C/C(=O)NNc1ccc([N+](=O)[O-])cc1`: 14.1 µM (active).
Regarding `O=C(C/C(=N\NC(=O)c1ccccc1Br)C(F)(F)F)c1cccs1`, the Potency result was “inactive”.
Regarding `CCN(CC)C(=O)CSc1nc2ccccc2n1CC(=O)N1CCN(c2ccccc2OC)CC1`, the Potency result was “inactive”.
Take `CCC(=O)Nc1ccc(Nc2nc(Cl)nc(Nc3ccc(NC(=O)CC)cc3)n2)cc1`: the Potency result was “inactive”.
`O=C1CC(Sc2ncn[nH]2)C(=O)N1c1ccccc1` (configuration not stated): the Potency was 1.12 µM (active).
For the compound `COc1cccc(NC(=O)COC(=O)CCOc2ccccc2OC)c1`, the Potency result is “inactive”.
